Data reported in PubChem BioAssay (NCATS).
“And” between values parts separate entries of the source, which are not always exact repeats. Equal entries are not always repeated. Inconclusive results are not listed. The source made the active and inactive calls. Unless noted, calls come from the whole dose curve; as a rule, active = well fitted curve in the direction sought with a large enough effect; inconclusive = small, poorly fitted or top-dose-only effect, or another doubt; inactive = no such curve, though single readings can be large; an effect the other way counts as inactive or inconclusive.

What was measured:
[1] = AP1 Signaling Pathway (AID 357; active = well fitted curve in either direction with a large enough effect, not every such curve was filed as active;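 note: ME-180 reporter cells stimulated with EGF at its EC50 level; % is set by controls: 0 for no effect and ±100 for the full control effect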); conditions: ME-180 AP-1-bla reporter, EGF-induced, beta-lactamase ratio, 5 h
Outline: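 Read-out was the 460nm/530nm emission ratio (excitation 405nm) after CCF4 loading for 2.5 hours at room temperature. Cells carried an AP-1-driven beta-lactamase reporter, were stimulated with EC50 EGF plus compound for 5 hours, and AC50 values came from titrations.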

[2] = NFAT Signaling Pathway (AID 444; active = well fitted curve in either direction with a large enough effect, not every such curve was filed as active;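 note: carbachol stimulus at about its EC50 of 1 µM final; % is set by controls: 0 for no effect and ±100 for the full control effect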); conditions: Jurkat NFAT-bla M1, carbachol, beta-lactamase ratio, 5 h
Outline: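 Jurkat cells carrying an NFAT-driven β-lactamase reporter and co-transfected muscarinic M1 receptor were treated with compound plus carbachol (1 uM final, an EC50 level) for 5 h at 37 °C. CCF4 loading followed for 1 h at RT; 460/530 nm ratio gave %activity.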

[3] = Stat Signaling Pathway (AID 446; active = well fitted curve in either direction with a large enough effect, not every such curve was filed as active;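 note: ME-180 cervical cancer cells given 40 pM IL-6 alongside compound; SIE-controlled beta-lactamase reporter measured as 460/530 nm FRET emission ratio; % is set by controls: 0 for no effect and ±100 for the full control effect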); conditions: ME-180 SIE beta-lactamase reporter, IL-6 stimulated, 5 h
Outline: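 Screening format detects activators and inhibitors alike: ME-180 SIE-bla cells stimulated at 40 pM IL-6 for 5 hrs with compound, then dual-emission beta-lactamase read at 405 nm excitation.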

[4] = molecular target: Glucocorticoid receptor (Homo sapiens) (UniProt P04150); assay: GR-GFP Redistribution (AID 450;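 active = compounds whose dose series gives a full or clear partial fitted curve of increased nuclear translocation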; note: potency is the fitted concentration of half-maximal effect); conditions: U2OS GR-GFP nuclear translocation, laser cytometry, 2 h
[5] = molecular target: Glucocorticoid receptor (Homo sapiens) (UniProt P04150); assay: GR-EFC Redistribution (AID 451; calls by dose curve; note: potency is the fitted concentration of half-maximal effect); conditions: CHO-K1 GR-EFC translocation, beta-gal luminescence, 2 h
Outline: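 CHO-K1 cells stably expressing nuclear-localized β-gal enzyme acceptor and GR fused C-terminally to the enzyme donor fragment; ligand-driven nuclear translocation restores β-gal by complementation. Compounds titrated up to 46 uM final, 2 h at 37 °C; luminescence read.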

[6] = molecular target: 3',5'-cyclic-AMP phosphodiesterase 4B (Homo sapiens) (UniProt Q07343); assay: qHTS Assay for Inhibitors of PDE-IV (AID 607; active = well fitted activation curve with a large enough effect in the main read-out, with a control signal flat, not every such curve was filed as active; note: % of control where 0% means no effect); conditions: HEK293 ACTOne CNG channel cells, membrane potential fluorescence; series mostly up to 22.9 µM
Outline: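 The readout is membrane depolarisation from a cAMP-sensing CNG channel, detected with a potential dye at ex 535/em 590. Cells were HEK293-derived (endogenous PDE-IV) at 1000 cells/well, titrated up to 22.9 uM final.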

[7] = qHTS Assay for Lipid Storage Modulators (AID 1519; calls by dose curve); conditions: Drosophila S3 cells, BODIPY lipid droplet/cell ratio, laser cytometry, cells loaded with oleic acid; for activity change, negative = inhibition: at 25.7 µM (top of the series)
Outline: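 Cells seeded at 5,000 per well were treated with compounds over a concentration series and loaded with oleic acid (400 uM, as added). Lipid droplet fluorescence (488 nm excitation, 500-530 nm channel) was read by laser-scanning cytometry and normalized to 20 uM Triacsin C.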

[8] = molecular target: Ubiquitin carboxyl-terminal hydrolase 1 (Homo sapiens) (UniProt O94782); assay: Inhibitors of USP1/UAF1: Pilot qHTS (AID 504865); conditions: purified USP1/UAF1, Ub-rhodamine cleavage fluorescence; series mostly up to 54.9 µM;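 note: rhodamine fluorescence freed from ubiquitin-rhodamine substrate followed over time; top concentration of the series differs between compounds; % is set by controls: 0 for no effect and ±100 for the full control effect; nearly all actives have a fitted effect of over 35% in size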
Outline: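 Enzyme-free wells gave the negative control, while test wells held 1nM USP1/UAF1 preincubated with compound for 15 min at room temperature. Ub-Rho at 150nM final started the reaction, and fluorescence at 480/540 nm was recorded kinetically.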

[9] = molecular target: Cytochrome P450 1A2 (Homo sapiens) (UniProt P05177); assay: p450-cyp1a2 (AID 410; calls by dose curve; note: potency is the fitted concentration of half-maximal effect;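 for activity change, negative = inhibition: -100% = full effect of reference inhibitor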); conditions: recombinant CYP1A2, luciferin-ME demethylation, luminescence; series mostly up to 57 µM
Outline: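 Human CYP1A2 (20nM) demethylated Luciferin-ME at its Km (100uM) in 100mM KPO4. After 10 min compound preincubation, NADPH regeneration ran the reaction 60 min at room temperature. Luciferin was read by luminescence, normalized to 57 uM furafylline.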

[10] = molecular target: Mitogen-activated protein kinase 10 (Mus musculus) (UniProt Q61831); assay: JNK3 AlphaScreen Assay (AID 530; active = well fitted curve in either direction with a large enough effect, not every such curve was filed as active;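 note: kinase came from lysate of stimulated human HepG2 cells; signal reports phosphorylation of biotinylated GST-cJun 1-79 at Ser73 with 10 µM ATP; % is set by controls: 0 for no effect and ±100 for the full control effect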); conditions: JNK3 lysate, c-Jun phosphorylation; series mostly up to 57.1 µM
Outline: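 JNK3 came from HepG2 lysates pre-activated with IL-1beta and TNF-alpha and phosphorylated biotinylated GST-cJun (1-79) at 10 uM ATP, pH 7.6, room temperature. Compounds were titrated. AlphaScreen signal used anti-phospho-cJun (Ser73) antibody.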

[11] = molecular target: ATP-dependent 6-phosphofructokinase (Trypanosoma brucei brucei) (UniProt O15648); assay: qHTS Assay to Find Inhibitors of T. brucei phosphofructokinase: hit validation (AID 492961); conditions: T. brucei PFK, ADP-Glo luminescence; series mostly up to 24.3 µM
Outline: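 PFK 1.25 nM, F6P 0.5 mM, ATP 0.1 mM, MgCl2 5 mM, 0.1 M TEA pH 8.0, Tween20 0.01%, BSA 0.1%; 45 min RT. ADP-Glo two-step detection, luminescence. qHTS titration; curve fitting with curve-class categorization.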

[12] = molecular target: Luciferin 4-monooxygenase (Photinus pyralis) (UniProt P08659); assay: Biochemical firefly luciferase enzyme assay for NPC (AID 624030);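 note: purified P. pyralis luciferase at 10 nM with luciferin and ATP substrate; 0% = DMSO and -100% = full luciferase inhibition by PTC124 control; nearly all actives have a fitted effect of over 70% in size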; conditions: purified P. pyralis luciferase, luminescence, 5 min; series mostly up to 58.6 µM
Outline: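 Counter-screen for direct inhibition of the luciferase enzyme by approved-drug library compounds, run at 10 nM enzyme in 50 mM Tris acetate (final). Luminescence was read within 5 min of enzyme-buffer addition and normalized to PTC124 versus DMSO (0%).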

[13] = qHTS profiling for inhibitors of Plasmodium falciparum proliferation (AID 504749);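 note: 0% = DMSO vehicle and full inhibition = artemisinin control; nearly all actives have a fitted effect of over 60% in size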; conditions: P. falciparum in erythrocytes, SYBR Green DNA, 72 h
Outline: (§1)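 P. falciparum-infected erythrocytes (0.3% parasitemia, 2.5% hematocrit final) were exposed to compounds for 72 h at 37 C in 5% CO2, then lysed with SYBR Green buffer overnight at room temperature; parasite DNA fluorescence was normalized to artemisinin and DMSO controls.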

AS120 = assay: as above; conditions: P. falciparum in erythrocytes, SYBR Green DNA, 72 h; series mostly up to 28.7 µM
Outline: as §1

CP238 = assay: as above; conditions: P. falciparum in erythrocytes, SYBR Green DNA, 72 h; series mostly up to 12.8 µM
Outline: as §1

CP250 = assay: as above; conditions: P. falciparum in erythrocytes, SYBR Green DNA, 72 h; series mostly up to 12.8 µM
Outline: as §1

CP262 = assay: as above; conditions: P. falciparum in erythrocytes, SYBR Green DNA, 72 h; series mostly up to 12.8 µM
Outline: as §1

CP265 = assay: as above; conditions: P. falciparum in erythrocytes, SYBR Green DNA, 72 h; series mostly up to 12.8 µM
Outline: as §1

FAB9 = assay: as above; conditions: P. falciparum in erythrocytes, SYBR Green DNA, 72 h; series mostly up to 12.8 µM
Outline: as §1

[14] = molecular target: alpha-glucosidase (Oryza sativa, rice) (UniProt Q653V4); assay: Counterscreen for Glucocerebrosidase Inhibitors: qHTS Assay for Rice alpha-Glucosidase at pH 5.0 (AID 997); conditions: rice alpha-glucosidase enzyme activity; series mostly up to 76.9 µM;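 note: 0% = full activity with enzyme and -100% = basal without enzyme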
Outline: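 Rice alpha-glucosidase (4 nM final) with 400 uM 4-methylumbelliferyl-alpha-D-glucopyranoside in citrate buffer pH 5.0, 20 min at room temperature, stopped at pH 10; fluorescence 365/440 nm, compounds 0.7 nM–77 uM, AC50 from Hill fits.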

[15] = measured here: cell count channel max response
[16] = measured here: lipid channel max response
[17] = at 7.69 µM (top of the series) unless noted
[18] = at 12.8 µM (top of the series), parasite line A
[19] = at 12.8 µM (top of the series), parasite line B

Luciferin 4-monooxygenase (Photinus pyralis), sequence (P08659 whole entry, looked up): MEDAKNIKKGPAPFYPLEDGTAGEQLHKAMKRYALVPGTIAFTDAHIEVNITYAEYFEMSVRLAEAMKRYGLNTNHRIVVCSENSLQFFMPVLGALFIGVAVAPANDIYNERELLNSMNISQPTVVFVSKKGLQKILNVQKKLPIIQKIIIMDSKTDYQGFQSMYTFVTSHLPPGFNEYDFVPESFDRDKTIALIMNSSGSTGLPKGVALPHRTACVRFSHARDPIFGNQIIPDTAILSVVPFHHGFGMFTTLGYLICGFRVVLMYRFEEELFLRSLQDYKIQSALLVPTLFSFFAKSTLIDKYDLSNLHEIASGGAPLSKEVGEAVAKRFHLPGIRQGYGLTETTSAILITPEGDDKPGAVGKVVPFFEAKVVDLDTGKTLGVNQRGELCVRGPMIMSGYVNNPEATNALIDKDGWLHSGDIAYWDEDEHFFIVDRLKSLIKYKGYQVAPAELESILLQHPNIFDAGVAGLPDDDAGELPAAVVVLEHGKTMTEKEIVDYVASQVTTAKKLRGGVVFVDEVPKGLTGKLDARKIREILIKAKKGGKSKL
3',5'-cyclic-AMP phosphodiesterase 4B (Homo sapiens), sequence (Q07343 whole entry, looked up): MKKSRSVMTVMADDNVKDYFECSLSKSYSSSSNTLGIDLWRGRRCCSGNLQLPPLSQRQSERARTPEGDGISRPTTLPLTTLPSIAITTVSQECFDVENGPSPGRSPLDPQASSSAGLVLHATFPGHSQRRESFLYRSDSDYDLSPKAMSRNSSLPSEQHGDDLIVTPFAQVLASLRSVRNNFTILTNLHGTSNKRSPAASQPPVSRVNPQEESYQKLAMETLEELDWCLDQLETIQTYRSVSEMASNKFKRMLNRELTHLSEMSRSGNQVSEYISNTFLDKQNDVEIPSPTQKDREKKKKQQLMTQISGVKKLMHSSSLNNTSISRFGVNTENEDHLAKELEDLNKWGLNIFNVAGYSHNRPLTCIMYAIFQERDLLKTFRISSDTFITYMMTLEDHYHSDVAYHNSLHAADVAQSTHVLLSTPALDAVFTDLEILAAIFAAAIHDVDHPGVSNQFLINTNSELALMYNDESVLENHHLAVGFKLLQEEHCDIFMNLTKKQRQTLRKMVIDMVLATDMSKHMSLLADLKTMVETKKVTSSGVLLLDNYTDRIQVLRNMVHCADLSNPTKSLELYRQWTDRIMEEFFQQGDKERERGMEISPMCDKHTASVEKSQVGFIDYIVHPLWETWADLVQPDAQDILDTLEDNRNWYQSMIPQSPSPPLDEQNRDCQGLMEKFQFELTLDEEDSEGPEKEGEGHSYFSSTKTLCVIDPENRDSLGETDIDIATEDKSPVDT
Ubiquitin carboxyl-terminal hydrolase 1 (Homo sapiens), sequence (O94782 whole entry, looked up): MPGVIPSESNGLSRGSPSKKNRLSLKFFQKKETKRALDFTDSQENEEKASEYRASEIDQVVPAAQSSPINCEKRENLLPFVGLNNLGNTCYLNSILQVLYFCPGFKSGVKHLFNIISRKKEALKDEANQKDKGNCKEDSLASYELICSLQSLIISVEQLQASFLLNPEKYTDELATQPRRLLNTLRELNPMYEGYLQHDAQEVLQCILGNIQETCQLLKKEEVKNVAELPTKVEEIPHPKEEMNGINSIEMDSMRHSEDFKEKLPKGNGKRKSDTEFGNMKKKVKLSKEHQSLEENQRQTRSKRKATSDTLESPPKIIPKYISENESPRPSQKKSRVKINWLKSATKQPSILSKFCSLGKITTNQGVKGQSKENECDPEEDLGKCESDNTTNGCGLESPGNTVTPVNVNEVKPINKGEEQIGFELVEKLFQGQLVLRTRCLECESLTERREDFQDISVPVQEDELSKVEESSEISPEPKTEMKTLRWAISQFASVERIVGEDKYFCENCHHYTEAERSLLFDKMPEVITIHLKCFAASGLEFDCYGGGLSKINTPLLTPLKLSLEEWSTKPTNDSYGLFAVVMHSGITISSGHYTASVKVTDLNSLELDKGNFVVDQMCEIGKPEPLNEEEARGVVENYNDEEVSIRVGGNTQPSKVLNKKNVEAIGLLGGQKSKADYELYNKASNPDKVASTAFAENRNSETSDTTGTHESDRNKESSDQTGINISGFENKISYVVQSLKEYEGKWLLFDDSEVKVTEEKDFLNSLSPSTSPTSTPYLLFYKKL
Glucocorticoid receptor (Homo sapiens), sequence (P04150 whole entry, looked up, the tested form may be a part): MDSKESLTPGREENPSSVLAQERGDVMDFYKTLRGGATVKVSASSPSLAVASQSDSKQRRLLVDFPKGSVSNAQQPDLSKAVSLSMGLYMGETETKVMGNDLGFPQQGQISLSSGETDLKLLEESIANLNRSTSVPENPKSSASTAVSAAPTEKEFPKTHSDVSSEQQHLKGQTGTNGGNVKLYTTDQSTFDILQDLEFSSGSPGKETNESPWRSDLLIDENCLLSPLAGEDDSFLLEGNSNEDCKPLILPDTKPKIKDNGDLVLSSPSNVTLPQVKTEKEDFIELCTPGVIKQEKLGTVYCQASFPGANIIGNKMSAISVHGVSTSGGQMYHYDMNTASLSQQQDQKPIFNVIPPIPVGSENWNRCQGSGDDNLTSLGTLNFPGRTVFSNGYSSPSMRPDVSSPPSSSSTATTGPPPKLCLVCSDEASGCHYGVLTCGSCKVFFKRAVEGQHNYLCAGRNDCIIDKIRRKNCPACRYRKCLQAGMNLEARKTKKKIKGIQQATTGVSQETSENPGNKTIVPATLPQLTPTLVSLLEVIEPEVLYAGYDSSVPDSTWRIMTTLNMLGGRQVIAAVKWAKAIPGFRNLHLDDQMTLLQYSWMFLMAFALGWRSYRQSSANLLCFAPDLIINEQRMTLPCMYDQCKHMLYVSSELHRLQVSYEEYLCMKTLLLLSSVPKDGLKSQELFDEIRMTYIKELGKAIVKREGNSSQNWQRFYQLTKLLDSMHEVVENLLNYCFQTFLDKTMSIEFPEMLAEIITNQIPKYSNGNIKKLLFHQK
ATP-dependent 6-phosphofructokinase (Trypanosoma brucei brucei), sequence (O15648 whole entry, looked up): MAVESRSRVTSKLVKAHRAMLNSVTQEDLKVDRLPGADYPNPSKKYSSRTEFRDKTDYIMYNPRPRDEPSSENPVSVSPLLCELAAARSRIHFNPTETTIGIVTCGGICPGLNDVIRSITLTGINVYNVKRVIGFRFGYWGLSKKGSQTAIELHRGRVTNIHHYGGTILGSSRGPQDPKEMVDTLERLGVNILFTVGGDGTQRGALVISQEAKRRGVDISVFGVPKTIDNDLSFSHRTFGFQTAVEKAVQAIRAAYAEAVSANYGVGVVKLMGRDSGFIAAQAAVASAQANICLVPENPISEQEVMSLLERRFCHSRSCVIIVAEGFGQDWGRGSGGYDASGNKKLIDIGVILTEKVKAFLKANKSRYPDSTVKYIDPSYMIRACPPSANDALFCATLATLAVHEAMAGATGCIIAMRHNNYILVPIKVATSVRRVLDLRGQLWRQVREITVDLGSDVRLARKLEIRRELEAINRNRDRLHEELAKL
Cytochrome P450 1A2 (Homo sapiens), sequence (P05177 whole entry, looked up): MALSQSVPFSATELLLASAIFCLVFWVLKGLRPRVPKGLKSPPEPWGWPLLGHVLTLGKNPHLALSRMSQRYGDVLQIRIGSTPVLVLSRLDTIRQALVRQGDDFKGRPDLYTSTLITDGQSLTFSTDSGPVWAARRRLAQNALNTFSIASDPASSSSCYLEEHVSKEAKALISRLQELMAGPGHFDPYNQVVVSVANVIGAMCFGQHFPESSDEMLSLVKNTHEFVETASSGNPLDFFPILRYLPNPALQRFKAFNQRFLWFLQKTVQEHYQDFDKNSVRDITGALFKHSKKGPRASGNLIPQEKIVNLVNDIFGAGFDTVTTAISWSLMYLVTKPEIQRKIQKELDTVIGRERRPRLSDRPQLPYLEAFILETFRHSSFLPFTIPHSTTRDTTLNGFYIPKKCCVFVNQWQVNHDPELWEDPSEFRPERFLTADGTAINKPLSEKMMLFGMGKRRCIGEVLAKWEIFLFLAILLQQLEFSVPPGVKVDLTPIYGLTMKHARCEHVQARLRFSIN

C[C@@]12C[C@@H](O)[C@H]3[C@@H](CCC4=CC(=O)CC[C@]43C)[C@H]1CC[C@H]2C(=O)CO
activity change, negative = inhibition ([1]; at 17.2 µM (top of the series)): 4.07% (inactive) | activity change, negative = inhibition ([1]; at 38 µM (top of the series)): -3.18% (inactive) | activity change, negative = inhibition ([2]; at 17.2 µM (top of the series)): 0.118% (inactive) | activity change, negative = inhibition ([2]; at 38 µM (top of the series)): -0.571% (inactive) | activity, negative = inhibition ([3]; at 17.2 µM (top of the series)): -0.637% (inactive) | activity, negative = inhibition ([3]; at 38 µM (top of the series)): -1.77% (inactive) | Potency [4]: 74.2 nM (active) and 8.8 nM (active) | Potency [5]: 0.179 µM (active) | Potency [6]: inactive | activity change, negative = inhibition [7]: -3.75% (inactive) | max response [7, 15]: -3.56% | max response [7, 16]: -9.53% | Potency [8]: inactive

NC(N)=NC[C@@H]1COC2(CCCCC2)O1
activity change, negative = inhibition [1, 17]: 13.7% [at 17.2 µM] (inactive) | Potency [9]: inactive | activity change, negative = inhibition [2, 17]: 18.5% [at 17.2 µM] (inactive) | activity, negative = inhibition [3, 17]: 6.54% [at 17.2 µM] (inactive) | Potency [4]: > 20.6 µM (inactive) | Potency [5]: > 20.6 µM (inactive) | Potency [10]: inactive | Potency [6]: inactive | activity change, negative = inhibition [7]: -0.418% (inactive) | max response [7, 15]: -12.5% | max response [7, 16]: -12.6% | outcome [11]: inactive | Potency [8]: inactive | outcome [12]: inactive | activity, negative = inhibition [13, 18]: -12.1% (inactive) | activity, negative = inhibition [13, 19]: -13% (inactive) | Potency (AS120): inactive | Potency (CP238): inactive | Potency (CP250): inactive | Potency (CP262): inactive | Potency (CP265): inactive | Potency (FAB9): inactive

COc1ccccc1OC[C@H](O)COC(N)=O
activity change, negative = inhibition [1, 17]: -6.22% [at 17.2 µM] (inactive) | Potency [9]: 10 µM (active) | activity change, negative = inhibition [2, 17]: -5.33% [at 17.2 µM] (inactive) | activity, negative = inhibition [3, 17]: 10.4% [at 17.2 µM] (inactive) | Potency [4]: > 20.6 µM (inactive) | Potency [5]: > 20.6 µM (inactive) | Potency [10]: inactive | Potency [6]: inactive | activity change, negative = inhibition [7]: 1.49% (inactive) | max response [7, 15]: -1.12% | max response [7, 16]: 2.55% | outcome [11]: inactive | Potency [8]: inactive | outcome [12]: inactive | activity, negative = inhibition [13, 18]: 3.95% (inactive) | activity, negative = inhibition [13, 19]: 18.1% (inactive) | Potency (AS120): inactive | Potency (CP238): inactive | Potency (CP250): inactive | Potency (CP262): inactive | Potency (CP265): inactive | Potency (FAB9): inactive

CN(C)[C@@H]1C(=O)C(C(N)=O)=C(O)[C@]2(O)C(=O)C3=C(O)c4c(O)ccc(Cl)c4[C@H](O)[C@H]3C[C@@H]12
activity change, negative = inhibition ([1]; at 17.2 µM (top of the series)): -2.16% (inactive) | activity change, negative = inhibition ([1]; at 38 µM (top of the series)): -12.4% (inactive) | activity change, negative = inhibition ([2]; at 17.2 µM (top of the series)): -15.3% (inactive) | activity change, negative = inhibition ([2]; at 38 µM (top of the series)): -6.38% (inactive) | activity, negative = inhibition ([3]; at 17.2 µM (top of the series)): -1.53% (inactive) | activity, negative = inhibition ([3]; at 38 µM (top of the series)): 3.61% (inactive) | Potency [4]: > 46 µM (inactive) and > 20.6 µM (inactive) | Potency [5]: > 46 µM (inactive) and > 20.6 µM (inactive) | Potency [10]: inactive | Potency [6]: inactive | outcome [14]: inactive | activity change, negative = inhibition [7]: 2.69% (inactive) | max response [7, 15]: 4.73% | max response [7, 16]: 8.96% | outcome [11]: inactive | Potency [8]: inactive | outcome [12]: inactive | activity, negative = inhibition ([13]; at 28.7 µM (top of the series), parasite line A): -26.7% (inactive) | Potency (AS120): inactive | Potency (CP238): inactive | Potency (CP250): inactive | Potency (CP262): inactive | Potency (CP265): inactive | Potency (FAB9): inactive
